What was measured:
Conditions in all cases: concentration: 1 μM, replicates: in singlicate; n = 1
PIK4CB = test system: T1, PIK4CB
T1 construct: gene PI4KB

PIKFYVE = test system: PIKFYVE
PIM1 = test system: PIM1
PIM2 = test system: PIM2
PIM3 = test system: PIM3
PIP5K1A = test system: PIP5K1A
PIP5K1C = test system: PIP5K1C
PIP5K2B = test system: PIP5K2B
PIP5K2C = test system: T2, PIP5K2C
T2 construct: gene PIP4K2C

PKAC-alpha = test system: T3, PKAC-alpha
T3 construct: gene PRKACA
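Also: KINOMEscan kinase panel screen.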

| Compound | %Inh (PIK4CB) [%] | %Inh (PIKFYVE) [%] | %Inh (PIM1) [%] | %Inh (PIM2) [%] | %Inh (PIM3) [%] | %Inh (PIP5K1A) [%] | %Inh (PIP5K1C) [%] | %Inh (PIP5K2B) [%] | %Inh (PIP5K2C) [%] | %Inh (PKAC-alpha) [%] |
| --- | --- | --- | --- | --- | --- | --- | --- | --- | --- | --- |
| Cc1ccc(NC(=O)Nc2ccc(Cl)cc2)cc1-c1ccc(C(=O)Nc2ccncc2)cc1 [GSK1398472] | 5 | 0 | 9 | 0 | 0 | 11 | 41 | 12 | 2 | 7 |
| COc1ccc(CSc2nnc(-c3ccc4nccn4c3)o2)cc1C(F)(F)F | 0 | 0 | 6 | 9 | 0 | 2 | 0 | 43 | 0 | 10 |
| COC(=O)c1cccc(NC(=O)NC2CCN(c3ccnc(Nc4ccc(F)cc4)n3)C2)c1 (centres unmarked) [GSK1379725] | 6 | 0 | 30 | 0 | 0 | 0 | 14 | 9 | 0 | 0 |
| CCn1c(-c2c(N)noc2C)nc2cnccc21 [SB-737856] | 0 | 0 | 0 | 0 | 0 | 0 | 0 | 19 | 6 | 0 |
| CNc1cc(-c2ccc3c(N)n[nH]c3c2)nc(N)n1 [GSK2224810] | 11 | 0 | 15 | 0 | 0 | 18 | 45 | 5 | 27 | 8 |
| O=C(Nc1n[nH]c2nc(-c3ccco3)c(Br)cc12)C1CCN(Cc2ccccc2)C1.O=C(O)[C@H](O)[C@@H](O)C(=O)O (centres unmarked) [SB-742034] | 14 | 7 | 9 | 5 | 28 | 0 | 0 | 0 | 0 | 10 |
| Cn1cncc1-c1cc2c(Nc3ccc(OCc4ccccc4)cc3)ncnc2cn1 [GW281179] | 0 | 18 | 0 | 0 | 0 | 0 | 23 | 0 | 26 | 0 |
| Nc1cccc(-c2ccc3c(N)n[nH]c3c2)n1 [GSK2192730] | 30 | 0 | 26 | 0 | 13 | 39 | 0 | 4 | 0 | 0 |

Source: paper PMC5540273 (PLoS ONE, 2017)
